Data taken from PubChem BioAssay (NCI).
The panel holds about 83,000 compounds, 20% with a hit somewhere; the sample as a whole holds those more often.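 In brief: 96-well plates, 48 h treatment, single concentration, percent growth endpoint.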 The source made the active and inactive calls. How the source made its calls: active means growth percent below 10; inactive means the rest.

Columns and labels:
Assay in all cases: NCI-60 one-dose screen, 48 h (100 = growth as untreated, 0 = no growth, -100 = all killed)
Conditions in all cases: 10 µM unless noted
SR leukemia = system: SR leukemia
RPMI-8226 leukemia = system: RPMI-8226 leukemia
OVCAR-8 ovarian = system: OVCAR-8 ovarian
OVCAR-5 ovarian = system: OVCAR-5 ovarian
OVCAR-4 ovarian = system: OVCAR-4 ovarian
IGROV1 ovarian = system: IGROV1 ovarian
OVCAR-3 ovarian = system: OVCAR-3 ovarian
HS 578T breast = system: HS 578T breast
NCI/ADR-RES ovarian = system: NCI/ADR-RES ovarian
SK-OV-3 ovarian = system: SK-OV-3 ovarian

Compound | growth (SR leukemia) | growth (RPMI-8226 leukemia) | growth (OVCAR-8 ovarian) | growth (OVCAR-5 ovarian) | growth (OVCAR-4 ovarian) | growth (IGROV1 ovarian) | growth (OVCAR-3 ovarian) | growth (HS 578T breast) | growth (NCI/ADR-RES ovarian) | growth (SK-OV-3 ovarian)
COC(=O)/C=C/c1cc(O)c2oc(-c3ccc(O)c(O)c3)c(C(=O)OC)c2c1 | 22% (inactive) | -16.8% (active) | 18.5% (inactive) | 43.6% (inactive) | 42.8% (inactive) | 32.4% (inactive) | 11.7% (inactive) | 18.3% (inactive) | -3.33% (active) | –
CCCCCCNc1nc(N2CCOCC2)c2[nH]c(NCCCCCC)nc2n1 | -29.2% (active) | -44.4% (active) | -67.7% (active) | -92% (active) | -88.9% (active) | -55.4% (active) | -98.1% (active) | – | -98% (active) | -97.1% (active)
CC(=N\N=C(N)N)/C(=N/N=C(N)N)c1ccccc1 | 89.3% (inactive) | 91.7% (inactive) | 83.1% (inactive) | 96.1% (inactive) | 79.2% (inactive) | 91.4% (inactive) | 97.9% (inactive) | – | 90.2% (inactive) | 102% (inactive)
COc1ccc(/C(=C(\c2ccccc2)[N+](=O)[O-])c2ccc(OCCN3CCCC3)cc2)cc1 | 21.8% (inactive) | 37% (inactive) | 92.6% (inactive) | 75.3% (inactive) | 81.8% (inactive) | – | 100% (inactive) | – | 84.3% (inactive) | 99% (inactive)
S=C(N/N=C/c1cc(Cl)cc(Cl)c1)NC12CC3CC(CC(C3)C1)C2 | 20% (inactive) | 73.8% (inactive) | 56.8% (inactive) | 85.7% (inactive) | 23.4% (inactive) | 78.1% (inactive) | 58.2% (inactive) | – | 77% (inactive) | 66.7% (inactive)
CCOC(=O)C1CCCN1C(=O)C1(NC(C)=O)CCCC1 (stereo not given) | 102% (inactive) | 95.7% (inactive) | 103% (inactive) | 96.4% (inactive) | 105% (inactive) | 96.8% (inactive) | 103% (inactive) | – | 103% (inactive) | 104% (inactive)
CCOC1=C(Cl)C(=O)C(OCC)=C(Cl)C1=O | 87.7% (inactive) | 105% (inactive) | 104% (inactive) | 110% (inactive) | 105% (inactive) | 99.1% (inactive) | 105% (inactive) | – | 100% (inactive) | 93.5% (inactive)
CC1=NN(c2cccc(Cl)c2)C(=O)/C1=C\c1cn(-c2nc(N3CCOCC3)nc(N3CCOCC3)n2)c2ccccc12 | 100% (inactive) | 98.3% (inactive) | 107% (inactive) | 103% (inactive) | 105% (inactive) | 106% (inactive) | 106% (inactive) | 104% (inactive) | 103% (inactive) | –
CCCCCCC(C)N(CC(C)(C)O)C(=O)c1ccc([N+](=O)[O-])cc1 (stereo not given) | 89.5% (inactive) | 96% (inactive) | 101% (inactive) | 106% (inactive) | 108% (inactive) | 88.1% (inactive) | 113% (inactive) | – | 85.7% (inactive) | 96.3% (inactive)
NCCCOc1cc2ccccc2cc1C(=O)Nc1ccc(Cl)cc1OC(=O)c1cc2ccccc2cc1OCCCN | -47.5% (active) | -46.6% (active) | -77% (active) | -92.7% (active) | -74.4% (active) | – | -99.1% (active) | -46.8% (active) | -61.5% (active) | -90.8% (active)
CCCCN(CCC)CCCCCCCCCCN1CCCc2ccccc21 | 10.5% (inactive) | -2.32% (active) | 102% (inactive) | 108% (inactive) | 79.4% (inactive) | 48.5% (inactive) | 53.7% (inactive) | – | – | –
CC1(C)NC(=S)NC1=O | 93.1% (inactive) | 101% (inactive) | 106% (inactive) | 108% (inactive) | 103% (inactive) | 116% (inactive) | 112% (inactive) | – | 104% (inactive) | 98.6% (inactive)
COc1cc(/C(=C2/O[C@@H]([C@H]3COC(C)(C)O3)[C@H]3OC(C)(C)O[C@@H]23)c2ccc3c(c2)OCO3)cc(OC)c1OC | 80.9% (inactive) | 73.7% (inactive) | 4.49% (active) | 59.2% (inactive) | 58.1% (inactive) | – | 74.8% (inactive) | – | 44.4% (inactive) | 63.1% (inactive)
CC(=O)OCC(=O)[C@@]1(O)[C@H](C)C[C@H]2[C@@H]3C=C(C)C4=Cc5c(cnn5-c5ccc(F)cc5)C[C@]4(C)[C@H]3[C@@H](O)C[C@@]21C | 0.104% (active) | -16.8% (active) | 32.7% (inactive) | 16.9% (inactive) | 38.8% (inactive) | 16% (inactive) | -20% (active) | – | 18.6% (inactive) | 23.9% (inactive)
COc1ccc(Oc2[nH]n(C3=Nc4ccccc4Sc4ccccc43)c(=O)c2C#N)cc1 | 130% (inactive) | 91.2% (inactive) | 96.2% (inactive) | 116% (inactive) | 112% (inactive) | 91.6% (inactive) | 91.8% (inactive) | – | 87% (inactive) | 95.5% (inactive)
NC(CSC(c1ccccc1)(c1ccccc1)c1ccccc1)C(=O)NCC(=O)O (stereo not given) | 34.1% (inactive) | 49.3% (inactive) | 70.7% (inactive) | 94.7% (inactive) | 100% (inactive) | 72.6% (inactive) | 98% (inactive) | – | 108% (inactive) | 35% (inactive)
N=C(N)N=Nc1ccc(NN=C(N)N)c2ccccc12 | 109% (inactive) | 110% (inactive) | 96.2% (inactive) | 108% (inactive) | 106% (inactive) | 107% (inactive) | 127% (inactive) | – | 110% (inactive) | 88.1% (inactive)
O=C1C=C(OCC=C(C(F)(F)F)C(F)(F)F)c2ccccc2C1=O | -19.7% (active) | -38.7% (active) | -22.8% (active) | 96.3% (inactive) | -7.2% (active) | -12.4% (active) | -19.9% (active) | – | 28.6% (inactive) | 59.8% (inactive)
COc1ccc2cc(C(C)C(=O)Nc3ccc(S(=O)(=O)Nc4cc(C)on4)cc3)ccc2c1 (stereo not given) | 100% (inactive) | 96.6% (inactive) | 95.8% (inactive) | 112% (inactive) | 100% (inactive) | 114% (inactive) | 110% (inactive) | – | 105% (inactive) | 101% (inactive)
O=C1c2ccccc2CCc2ccccc21 | 104% (inactive) | 108% (inactive) | 99.3% (inactive) | 93.7% (inactive) | 104% (inactive) | 93% (inactive) | 103% (inactive) | 105% (inactive) | 101% (inactive) | –
CCCCCCNC(=O)Oc1ccc(/C(=C(/C)Cc2ccc(OC)cc2)c2ccc(OCCN(C)C)cc2)cc1 | -22.5% (active) | 28.8% (inactive) | 69.9% (inactive) | 90.3% (inactive) | 76.8% (inactive) | 74.4% (inactive) | 81.3% (inactive) | 45.9% (inactive) | 78.3% (inactive) | –
COC(=O)Nc1nc2ccc(C(=O)c3ccccc3N(C)C3COC3)cc2[nH]1 | 35.6% (inactive) | -8.33% (active) | 34.7% (inactive) | 57% (inactive) | 75.8% (inactive) | 58.6% (inactive) | 14.6% (inactive) | 22.5% (inactive) | 53.3% (inactive) | –
CC1(C)NCCC[C@]2(C)[C@H]3CC=C4[C@@H]5C[C@](C)(COC(=O)c6ccccc6C(=O)O)CC[C@]5(C)CC[C@@]4(C)[C@]3(C)CC[C@@H]12 | 25.2% (inactive) | 19.2% (inactive) | 83.7% (inactive) | 88.8% (inactive) | 51.3% (inactive) | 59.2% (inactive) | 60% (inactive) | 63% (inactive) | 78.2% (inactive) | –
CC1Cc2cc(F)ccc2-n2cccc21 (stereo not given) | 114% (inactive) | 111% (inactive) | 99.5% (inactive) | 95% (inactive) | – | 92% (inactive) | 109% (inactive) | – | 107% (inactive) | 101% (inactive)
O=C(/C=C/c1ccc(Cl)cc1)c1ccc(Cl)cc1 | 9.81% (active) | 13.7% (inactive) | 106% (inactive) | 104% (inactive) | 106% (inactive) | 88.1% (inactive) | 89.7% (inactive) | – | 99.3% (inactive) | –
N#Cc1ccc(OCc2nc(N)nc(N)c2-c2ccc(Cl)c(Cl)c2)cc1 | 26% (inactive) | 67.7% (inactive) | 19.5% (inactive) | 36.9% (inactive) | 98.6% (inactive) | 24.3% (inactive) | 45.8% (inactive) | – | 38.9% (inactive) | –
CC(O)CN(CC(C)O)N(CC(C)O)CC(C)O (stereo not given) | 94.2% (inactive) | 98.9% (inactive) | 97.9% (inactive) | 101% (inactive) | 98.2% (inactive) | 113% (inactive) | 109% (inactive) | 108% (inactive) | 106% (inactive) | –
C=C(C)[C@@H]1CC[C@]2(COC(=O)c3ccccc3C(=O)O)CC[C@]3(C)[C@H](CC[C@@H]4[C@@]5(C)CCCNC(C)(C)[C@@H]5CC[C@]43C)[C@@H]12 | 6.59% (active) | 23.3% (inactive) | 70.5% (inactive) | 90% (inactive) | 57.3% (inactive) | 54.5% (inactive) | 68% (inactive) | 78.5% (inactive) | 89.7% (inactive) | –
